Compound activity: PubChem BioAssay, Broad Institute
Tg IFNy HTS = blocks Toxoplasma gondii growth in the presence of IFN-gamma. Toxoplasma gondii growth in IFN-gamma-treated host cells; active compounds read low. AID 1259416. activity change, negative = inhibition, % (no concentration beside the values). 69,000 tested, 3.8% active; in the data active means activity change below about -70%, passing the limit was not always enough;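 further: host cells are HeLa cells infected with Toxoplasma gondii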
* marks the source's active call; other numbers are inactive results; i = inactive. Shown is part of a subset that was picked to be rich in hits.

SMILES	Tg IFNy HTS
CCS(=O)(=O)N1CCOCC2(CCN(Cc3nccn3C)C2)C1 (configuration not stated)	-1
CC(C)OC(=O)c1ccc(NC(=O)c2cncc(Br)c2)cc1	40
CCc1c(C)cc(C(=O)NCc2nc3ccc(OC)cc3[nH]2)c(=O)n1C	-3
Cc1nc(CN2CCN(C(=O)Cn3c(C(F)(F)F)nc4ccccc43)CC2)cs1	5
COc1ccc(Cl)cc1C(=O)Nc1ccc(-c2nc(Cn3cc(C)cn3)c(C)o2)cc1	29
O=C(NCC(O)c1ccccc1)c1ccc(NC(=O)C2CCC2)cc1 (configuration not stated)	7
Cc1csc(CN2C[C@H]3CN(S(C)(=O)=O)CCO[C@@H]3C2)n1	20
O=C(Nc1ccccc1)Nc1ccccc1SCCS(=O)(=O)c1ccc(Cl)cc1	-54
Cc1ccc(-c2coc(-c3ccc(NC(=O)Nc4ccc(C)c(F)c4)cc3)n2)c(C)c1	-43
Cc1ccc(S(=O)(=O)Nc2ccc3c(c2)C(=O)N([C@@H](C)CO)C[C@H](C)[C@H](CN(C)S(=O)(=O)c2cccs2)OCCCC[C@H](C)O3)cc1	-107*
O=C(Cn1ncc2c(N3CCN(c4ccccc4)CC3)ncnc21)Nc1cccc(F)c1	-85*
O=C(Nc1cnn(-c2ncncc2N2CCCCC2)c1)C1CCCC1	-33
COc1ccc(N(Cc2nc(-c3cccc(Cl)c3)oc2C)S(=O)(=O)c2cccs2)cc1	-48
Cc1cc(C(=O)Nc2ccc3c(c2)C(=O)N(C)[C@H]2CC[C@@H](CC(=O)NCc4ccc(-c5ccccc5)cc4)O[C@H]2CO3)no1	-79*
Cc1nc(-c2ccc(F)cc2)sc1CCNC(=O)C(=O)Nc1ccc(F)cc1F	-14
COc1ccc(C(=O)Nc2cccc(-c3nc4ccccc4[nH]3)c2)cc1	-53
Cc1ccc(C)c(NC(=O)CN2C(=O)CCc3cc(Br)ccc32)c1	63
O=C1NN=CC1CCCNC(=S)Nc1cccc(C(F)(F)F)c1 (configuration not stated)	13
COc1ccc(C(=O)N2CCc3c([nH]c4ccccc34)C2c2ccc(SC)cc2)cc1OC (configuration not stated)	i
Cc1noc(C)c1-n1sc(=O)n(-c2ccc(F)cc2)c1=O	-4
CC(C)N(C)C[C@@H]1OC[C@@H]2CCN(C(=O)c3ccccn3)C[C@H]21	-11
Cc1cc(Nc2ccc(C(=O)O)cc2)nc(N)n1	68
COc1ccc(OC)c(-c2cc(C(=O)NC(C)c3ccc4c(c3)CCC4)[nH]n2)c1 (configuration not stated)	75
COc1ccc(CN(C(=O)c2cc(-c3ccc(C)cc3)on2)C2CCN(C)CC2)cc1	-76*
CCOc1ccccc1-c1nc(Cn2nnc(C(=O)Nc3ccc(C)cc3Br)c2C)c(C)o1	32
SMILES	Tg IFNy HTS
c1ccc2c(CC3=NCCN3)cccc2c1	-1
CCOc1ccccc1C(=O)N1CCN(S(=O)(=O)c2cc3c4c(c2)CCN4C(=O)CC3)CC1	31
C[C@H]1C[C@@H]2CN(C(=O)CCc3ccc(Cl)cc3)CC[C@H]2O1	0
O=C1CN(C(=O)CSCc2c(F)cccc2Cl)c2ccccc2N1	-42
Cc1occc1C(=O)N1CCC2(CC1)CC(OCc1ccccn1)CO2 (configuration not stated)	27
Cc1cc(C)n(Cc2nc(-c3ccc(NC(=O)c4ccc5c(c4)OCO5)cc3)oc2C)n1	-98*
OCC1(Cc2cccc(C(F)(F)F)c2)CCN(c2ccc3ccccc3n2)CC1	0
CCOc1ccccc1-c1nc(Cn2c(=O)c3c(C)cc(C)nc3n(Cc3ccco3)c2=O)c(C)o1	6
CCCNC(=O)c1cc(-c2cnc(-c3cccnc3)nc2)cn1C	-91*
COc1cc(N2CCC(N(C)C)CC2)ccc1Nc1ncc(Cl)c(Nc2ccccc2P(C)(C)=O)n1	-74*
C=CC[C@@H]1CC=C[C@@H](C)N1C(=O)C(=O)c1ccco1	5
COCCN1C(=O)CCC12CCC(NC(=O)c1c(C)noc1C)CC2 (configuration not stated)	-30
CCOCc1cc(-c2nccn2-c2cccnc2)ccc1OC	-3
Cn1c(=O)c2c(-c3ccc(F)cc3)cc(-c3cccc(F)c3)nc2n(C)c1=O	-10
Cc1ccc(S(=O)(=O)N(C)C[C@@H]2Oc3c(NS(C)(=O)=O)cccc3C(=O)N([C@H](C)CO)C[C@H]2C)cc1	11
O=S1(=O)Cc2cnc(NCC3CC3)nc2[C@H]2CN(Cc3ccccc3)C[C@@H]21	-3
N#C/C(=C/c1ccc(O)c(O)c1)C(=O)NCCCc1ccccc1	3
Cc1oc(-c2ccc(C(=O)NCCC(C)C)cc2)nc1CN1CCN(c2ccccc2)CC1	-38
CCn1cncc1CNC(=O)c1coc(COc2cccc(F)c2F)n1	0
O=C(Sc1ccc(Cl)cc1)c1cccnc1Oc1ccccc1	-102*
CN1C(=O)CCc2cc(NS(=O)(=O)c3ccc(Br)s3)ccc21	-97*
CN(C)C1CCN(C(=O)Cc2ccc(F)cc2)C(C(=O)O)C1 (configuration not stated)	-7
CCN(CC)C(=O)CN1C(=O)N2CCN=C2c2ccccc21	12
CCOC(=O)COc1nc2ccc(Cl)cc2c(-c2ccccc2)c1C(C)=O	-23
Cn1ccnc1CN(Cc1cc(=O)n2c3c(cccc13)CCC2)C1CC1	-1
SMILES	Tg IFNy HTS
Cc1nc(C(C)N(C)C(=O)c2ncn[nH]2)c(C)s1 (configuration not stated)	11
Cc1nc(-c2ccc(F)cc2)sc1CCNC(=O)C(=O)Nc1ccccc1C#N	32
O=C1CC(c2ccc(O)cc2)Oc2cc(O)cc(O)c21 (configuration not stated)	67
Cc1nc2sc(C(=O)c3ccc(Br)cc3)c(N)c2c(C)c1C	-95*
Cc1nn(Cc2nc(-c3ccc(NC(=O)c4cccc(C#N)c4)cc3)oc2C)c(C)c1C	76
Cc1ccc(F)c(C(=O)N2CCn3cncc3C2)c1F	5
CN(C)c1cccc(C(=O)N2CCc3c([nH]c4ccccc34)C2c2ccccc2)c1 (configuration not stated)	-111*
CCN(C)S(=O)(=O)c1csc(C(=O)Nc2ccc(C)cc2)c1	-69
COCC1CN(C(=O)c2ccc3c(c2)OCO3)Cc2cncn2C1 (configuration not stated)	9
Cc1cc(C)c2nc(C)c(C(=O)NCCCn3ccnc3C(C)C)cc2c1	-21
Cc1oncc1C(=O)N1CCC2C1CC(=O)N2c1cnn(C)c1 (configuration not stated)	-18
COc1ccc2c3c(n(C)c2c1)[C@H](CO)N(Cc1cccnc1)CC31CCN(C(=O)NC(C)C)CC1	i
C#CC1(O)CCC2C3CCC4=Cc5oncc5CC4(C)C3CCC21C (configuration not stated)	-86*
O=C(Cn1ncc2c(N3CCCCCC3)ncnc21)NCc1ccc(F)cc1F	-93*
COc1ccc(C(=O)N2CCc3[nH]cnc3C23CCCCC3)cc1	-6
COc1ccc(-c2nc3c(s2)CN(S(=O)(=O)c2ccc(CC(C)C)cc2)CC3)cc1	11
O=C(O)CCSc1nc2ccccc2s1	-27
CN(Cc1cccc2ncccc12)CC1CCOC1 (configuration not stated)	-2
Cc1nc(-c2ccccc2)sc1CCNC(=O)C(=O)Nc1ccc2c(c1)OCO2	-93*
Cc1noc(C)c1NC(=O)Nc1ccc2c(c1)C(=O)N([C@H](C)CO)C[C@H](C)[C@H](CN(C)S(=O)(=O)c1cccs1)OCCCC[C@H](C)O2	262
CSc1ncc2c(n1)-c1c(SC)sc(C(=O)Nc3ccc(Cl)cc3)c1CC2	-85*
CCOCC(=O)N1CCO[C@H]2[C@H]1CC[C@H]2OCc1csc(C)n1	4
